Growth data for 9 compounds are collected here from PubChem BioAssay (NCI).

About 83,000 compounds went through this panel and 20% of them were active in at least one assay; those are over-represented in the sample as a whole.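 Single-dose data. Exposure time 48 hours. Values below 10 considered active.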 A number with no mark means an inactive call. Active and inactive are the calls of the source.

Among the test systems are HCT-15 colon; HT29 colon; SNB-19 CNS; U251 CNS; PC-3 prostate; SK-MEL-5 melanoma; UACC-62 melanoma; SK-MEL-28 melanoma; SK-MEL-2 melanoma; EKVX NSCLC; SN12C renal; UO-31 renal; TK-10 renal; ACHN renal; CAKI-1 renal; CCRF-CEM leukemia; MOLT-4 leukemia; LOX IMVI melanoma; A498 renal; SNB-75 CNS.
What all share (test): NCI-60 one-dose screen, 48 h (100 = growth as untreated, 0 = no growth, -100 = all killed)
What all share (conditions): 10 µM unless noted

In the case of `O=S(=O)(Nc1ccc2c(c1)OCO2)c1ccc(-c2cnc(C3CC3)o2)cc1`, the growth in the assay on HCT-15 colon was 20.3%; in the assay with HT29 colon, 14%; with SNB-19 CNS it was 38.1%; in the assay with U251 CNS, 27.4%; with PC-3 prostate it was 37.9%; in the assay with SK-MEL-5 melanoma, 30%. The growth was 33.2% in the assay on UACC-62 melanoma; 51.2% in the assay with SK-MEL-28 melanoma; 53.5% in the assay on SK-MEL-2 melanoma; 43.2% with EKVX NSCLC; 36.8% with SN12C renal; 45.5% in the assay on UO-31 renal. In addition, the growth with TK-10 renal is 73.8%; in the assay on ACHN renal, 43.6%; in the assay with CAKI-1 renal it was 40.8%; in the assay on CCRF-CEM leukemia it was 27%; in the assay on MOLT-4 leukemia, 31.5%.

Turning to `CN1CCN(c2nc(-c3csc(-c4ccccc4)n3)cc3ccccc23)CC1`, the growth in the assay on HCT-15 colon was -48.6% (active); with HT29 colon, -52% (active); with SNB-19 CNS, 66.1%; in the assay on U251 CNS, 36.7%; with SK-MEL-5 melanoma, 58.7%; in the assay with UACC-62 melanoma, -38.4% (active). The growth with LOX IMVI melanoma is -80.7% (active); with SK-MEL-28 melanoma, -25.2% (active); with EKVX NSCLC it was 63.5%; in the assay on SN12C renal, 50.2%; with UO-31 renal, 43.6%; in the assay with TK-10 renal, 73.3%. Also, the growth was 16.1% in the assay on ACHN renal, 21.2% in the assay with CAKI-1 renal, 14.2% with CCRF-CEM leukemia and 4.08% (active) in the assay with MOLT-4 leukemia.

On to `Clc1ccc(N/N=c2/oc3ccccc3cc2-c2cc3ccccc3[nH]2)cc1`, for which the growth was 59.4% in the assay with HCT-15 colon; 69.2% in the assay on HT29 colon; 85.4% in the assay on SNB-19 CNS; 80.2% in the assay with U251 CNS; 63.9% in the assay with PC-3 prostate; 82.5% in the assay with SK-MEL-5 melanoma. Moreover, the growth with UACC-62 melanoma is 73.9%; with SK-MEL-2 melanoma it was 108%; with SN12C renal, 70.9%; in the assay with UO-31 renal, 49.7%; in the assay with TK-10 renal it was 145%; in the assay with ACHN renal, 49.7%. In addition, the growth is 58.4% in the assay on CAKI-1 renal and 79.7% with CCRF-CEM leukemia.

On to `Cc1cc(-c2ccc(Cl)cc2)n(Cc2nnc(SCC(=O)Nc3ccc(S(N)(=O)=O)cc3)n2-c2ccc([N+](=O)[O-])cc2)n1`, for which the growth was 68.3% in the assay on HCT-15 colon; 90.9% with HT29 colon; 84.6% in the assay with SNB-19 CNS; 56.5% in the assay on PC-3 prostate; 95.9% with SK-MEL-5 melanoma; 77.4% in the assay with UACC-62 melanoma. Also, the growth in the assay on LOX IMVI melanoma was 88.4%; in the assay on SK-MEL-28 melanoma, 97.4%; in the assay with SK-MEL-2 melanoma, 87%; with EKVX NSCLC, 75.1%; with SN12C renal, 82%; in the assay with UO-31 renal, 64%. The growth was 105% in the assay with TK-10 renal; 79.1% in the assay with ACHN renal; 71.2% in the assay with CAKI-1 renal; 84.5% in the assay on A498 renal; 79.8% with CCRF-CEM leukemia; 54.4% in the assay with MOLT-4 leukemia.

For the compound `COc1ccc(C2CC(c3ccc(Nc4nc(NCCO)nc(N5CCOCC5)n4)cc3)=Nc3c(N)nc(N)nc3N2)cc1` (stereo not drawn), the growth in the assay with HCT-15 colon was 100%; with HT29 colon it was 102%; in the assay on SNB-19 CNS it was 102%; in the assay on U251 CNS, 95.5%; in the assay on PC-3 prostate, 105%; in the assay on SK-MEL-5 melanoma, 96.2%. For the same compound, the growth was 103% in the assay with LOX IMVI melanoma; 108% in the assay with SK-MEL-28 melanoma; 107% in the assay with SK-MEL-2 melanoma; 96.9% with SN12C renal; 93.7% in the assay on UO-31 renal; 115% in the assay with TK-10 renal. Besides, the growth with ACHN renal was 102%; in the assay with CAKI-1 renal, 94.3%; in the assay on A498 renal, 87.9%; in the assay on CCRF-CEM leukemia, 105%; in the assay on MOLT-4 leukemia it was 102%.

For the compound `O=C(O)c1ccc(-n2cc(CNc3cc(F)c(F)c(F)c3)c(-c3cccc(F)c3)n2)cc1`, the growth was 46.8% in the assay with HCT-15 colon; 106% with SNB-75 CNS; 97.4% in the assay with SNB-19 CNS; 79.1% in the assay with PC-3 prostate; 67.4% in the assay on SK-MEL-5 melanoma; 58.2% with UACC-62 melanoma. In addition, the growth in the assay on LOX IMVI melanoma is 104%; in the assay with SK-MEL-28 melanoma, 83.2%; in the assay on SK-MEL-2 melanoma, 79.6%; in the assay with EKVX NSCLC, 65.5%; with SN12C renal, 91.3%; in the assay with UO-31 renal, 77%. Moreover, the growth in the assay with TK-10 renal was 128%; in the assay on ACHN renal it was 77.4%; in the assay with A498 renal, 99.4%; with CCRF-CEM leukemia it was 92.3%.

`COc1ccc2[nH]cc(/C=N/Nc3nc4ccccc4s3)c2c1`: the growth was 22.9% in the assay with HCT-15 colon; 66.5% in the assay on SNB-75 CNS; 80% in the assay with SNB-19 CNS; 55.7% in the assay with U251 CNS; 33.2% in the assay on PC-3 prostate; 83.7% with SK-MEL-5 melanoma. Further, the growth in the assay with UACC-62 melanoma is 73.1%; in the assay with LOX IMVI melanoma, 30.7%; in the assay on SK-MEL-28 melanoma it was 83.1%; in the assay on SK-MEL-2 melanoma it was 80.5%; in the assay with EKVX NSCLC, 50%; in the assay with SN12C renal, 69.6%. The growth is 37.4% in the assay with UO-31 renal; 103% in the assay on TK-10 renal; 63.9% with ACHN renal; 41.3% in the assay with CAKI-1 renal; 63.4% in the assay with A498 renal; 47.3% in the assay on CCRF-CEM leukemia. In the assay on MOLT-4 leukemia, the growth was 35.9%.

For `COc1ccc(/C(N)=N/C(N)=N/c2nc3ccccc3s2)cc1`, the growth is 62.6% with HCT-15 colon; 23.5% with SNB-75 CNS; 86.2% in the assay with SNB-19 CNS; 68% in the assay on U251 CNS; 62% in the assay with PC-3 prostate; 72% with SK-MEL-5 melanoma. In addition, the growth with UACC-62 melanoma was 59.6%; in the assay with LOX IMVI melanoma it was 22.8%; in the assay with SK-MEL-2 melanoma it was 66.7%; in the assay on EKVX NSCLC, 61%; in the assay on SN12C renal, 79%; with UO-31 renal, 57.4%. Also, the growth in the assay on TK-10 renal is 117%; in the assay on ACHN renal, 80.8%; with CAKI-1 renal it was 40%; with A498 renal, 64.9%; in the assay with MOLT-4 leukemia, 74.6%.

Regarding `N#Cc1cn(Cc2ccc(Cl)cc2Cl)c(C(=O)c2ccc(Br)cc2)c1N`, the growth is 94.6% with HCT-15 colon; 89.6% in the assay with SNB-75 CNS; 69.5% with SNB-19 CNS; 86.1% in the assay on U251 CNS; 86.9% in the assay with PC-3 prostate; 97.5% in the assay with SK-MEL-5 melanoma. Further, the growth in the assay with UACC-62 melanoma is 82.8%; with LOX IMVI melanoma, 90.1%; in the assay with SK-MEL-28 melanoma it was 99%; with SK-MEL-2 melanoma it was 97.9%; in the assay with EKVX NSCLC, 93.8%; with SN12C renal it was 101%. For the same compound, the growth with UO-31 renal is 81.6%; in the assay on TK-10 renal, 101%; with ACHN renal, 99%; with CAKI-1 renal, 92.3%; in the assay on A498 renal, 86.7%; in the assay with CCRF-CEM leukemia, 108%. In addition, in the assay on MOLT-4 leukemia, the growth was 98.9%.
